Assay outcomes: PubChem BioAssay, National Center for Advancing Translational Sciences (NCATS)
KB-V1 cytotox: KB-V1 MDR subline cytotoxicity; KB-V1 MDR cells viability, CellTiter-Glo, 72 h; Potency, µM (doses to about 46.1 µM), actives largely listed as cytotoxic; 3.4% of 400,000 active; note: potency is the fitted concentration of half-maximal effect; nearly all actives have a fitted effect of over 60% in size
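KB-V1 cells (P-gp-expressing MDR subline of KB-3-1) in phenol-red-free DMEM with 10% FBS were exposed to library compounds over a concentration series for 72 h at 37 degrees C. Viability read by CellTiter-Glo luminescence; concentration-effect curves fitted after normalization.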
HT1080-NT tox: kills 2HG-producing HT-1080-NT fibrosarcoma cells. HT-1080-NT fibrosarcoma viability, CellTiter-Glo ATP luminescence, 48 h. Potency, µM (series often up to 46.1 µM), for the others: at the top dose activity, negative = less viability, actives largely listed as cytotoxic. 1.6% of 360,000 active;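 note: NT is the 2HG producing partner of a matched IDH1 knockdown line; potency is the fitted concentration of half-maximal effect; 0% = DMSO-treated cells and -100% = media-only wells without cells; nearly all actives have a fitted effect of over 55% in size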
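HT-1080-NT fibrosarcoma cells (2HG-overproducing), 750 cells/well in RPMI with 5% FBS, dosed after 2 h and incubated 48 h at 37C. CellTiter-Glo luminescence normalized to DMSO and no-cell wells; concentration-response curves fitted and classed.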
KB-3-1 tox: kills parental KB-3-1 adenocarcinoma cells. KB-3-1 viability, CellTiter-Glo ATP luminescence, 72 h. Potency, µM (series often up to 46.1 µM), usual class: cytotoxic. 1.4% of 400,000 active. AID 1347075; note: potency is the fitted concentration of half-maximal effect; nearly all actives have a fitted effect of over 60% in size
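KB-3-1 parental drug-naive adenocarcinoma cells in DMEM/10% FBS, incubated 72 h at 37 C with pin-transferred compounds across a concentration series. Viability by CellTiter-Glo luminescence; concentration-response curves fitted after normalization.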
HT1080 IDH1KD tx: toxicity to HT-1080 IDH1 knockdown cells (counter line) | HT-1080 IDH1 knockdown viability, ATP luminescence, 48 h | Potency, µM (top dose mostly 46.1 µM), for inactives: at the highest dose activity, negative = toxicity, most hits filed as cytotoxic | 2% of 360,000 active | AID 686971;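 note: potency is the fitted concentration of half-maximal effect; 0% = DMSO wells and -100% = cell-free medium wells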
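IDH1KD HT-1080 cells, 750/well, RPMI + 5% FBS; compound pinned after 2 h settling; 48 h, 37 °C; CellTiter-Glo luminescence; % activity normalised to DMSO and no-cell wells; curves fitted, classed by r2 and efficacy.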
IL1B secr inh: blocks inflammasome-driven IL-1 beta release; THP-1 LPS/ATP IL-1B secretion, AlphaLISA, 16 h; stronger effect = lower value; activity change, % at 57.5 µM; 4.7% of 360,000 active; AID 743279; in the data active = activity change below about -50%; inconclusive = mostly about -30% to -49%
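Secreted IL-1B measured by AlphaLISA bead assay after 16 h compound exposure of THP-1 cells; compounds (final up to 57.5 uM) added 1 h before LPS (250 ng/mL) and ATP (1.25 mM) stimulation; lower signal means less secretion.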
Active calls of the source: *; i = inactive; ? = inconclusive; · = no result shown; [ ] = dose if it differs, or a comment. Only some compounds are listed: those with a hit (about 8.8% of all), similar ones and a draw of the others. Unless noted, calls come from the whole dose curve; as a rule, active = well fitted curve in the direction sought with a large enough effect; inconclusive = small, poorly fitted or top-dose-only effect, or another doubt; inactive = no such curve, though single readings can be large; an effect the other way counts as inactive or inconclusive. Unless noted, % is set by controls: 0 for no effect and ±100 for the full control effect.

SMILES	KB-V1 cytotox	HT1080-NT tox	KB-3-1 tox	HT1080 IDH1KD tx	IL1B secr inh
CCOC(=O)N1CCC(N(CCCOC)C(=O)Nc2cccc(OC)c2)CC1	i	1.9%	i	3.5%	23.0
COc1ccc(Cl)cc1NC(=O)CSC1=Nc2ccccc2C2=NC(CC(=O)NCc3cccs3)C(=O)N12 (configuration not stated)	i	·	i	·	·
CSCCC(NS(=O)(=O)c1ccc(C)cc1)C(=O)N1CCCCCCC1 (configuration not stated)	16.4µM*	0.2%	i	5.8%	-3.9
COc1ccc(/C=C2\Sc3ccc(C(=O)N4CCCC4)cc3N(C)C2=O)cc1OC	i	-22.2%	i	-1.4%	10.7
CC1CCN(c2ccc(C(=O)NCCc3ccccc3)cn2)CC1	13µM*	0.1%	i	-3.3%	-24.7
COc1ccc(CNC(=O)CN(C(=O)c2csnn2)c2ccccc2F)cc1	i	10.5%	i	11.7%	-1.2
CCNc1nc(CN2CCOCC2)nc2sc3c(c12)CCC3	i	-2.1%	i	3.1%	-14.8
COc1ccc(CN(C)C(=O)CCl)cc1	i	?	i	?	-98.2*
Cc1nn(-c2cc(N3CCCCC3)ccc2[N+](=O)[O-])c(=O)c2ccccc12	i	0.0%[9.24 µM]	i	-16.3%	-13.6
CCc1nc2ccc(C(=O)NCCCn3ccnc3)cn2c1N(C)C(=O)COc1ccccc1	?	7.2%	i	10.3%	17.6
COc1ccccc1C1=NOC(COc2ccc3c(C)cc(=O)oc3c2)C1 (configuration not stated)	18.4µM*	0.92µM*	1.16µM*	0.731µM*	14.5
O=C(Nc1ccc(Oc2ccccc2)cc1)c1ccc2sc([C@H]3C[C@H](O)[C@@H](CO)O3)nc2c1	i	7.31µM*	i	2.59µM*	62.6
COc1ccc(CCNC(=O)CSCc2ccc(C)cc2)cc1OC	20.6µM*	-0.9%	i	3.4%	5.9
O=C(CCCN1C(=O)/C(=C\c2ccccc2)SC1=S)Nc1ccc(O)cc1	?	23.1µM*	?	14.6µM*	-104.9*
CC(=O)c1ccc(N2CCN(S(=O)(=O)c3csc(C(N)=O)c3)CC2)cc1	?	-27.3%	i	?	29.7
COc1cccc(CNC(=O)C2CCN(S(=O)(=O)N3CCC4(CC3)OCCO4)CC2)c1	i	-1.4%	i	1.2%	-6.1
Cc1ccc(C2=N/C(=C\N3CCCCC3)C(=O)O2)cc1	?	3.0%	i	2.3%	-63.4*
Cc1nc2ccc(Cl)cc2c(-c2ccccc2)c1C(=O)N(C)C	i	-0.2%	i	10.5%	0.7
Cc1cc(C)n(CC(O)Cn2c3ccc(Br)cc3c3cc(Br)ccc32)c(=O)n1 (configuration not stated)	i	?	i	?	-68.0*
O=C(O)c1cccc(NC(=S)N/N=C/c2cccc(O)c2)c1	i	5.2%	i	3.7%	0.0
O=C(COC(=O)c1ccc(S(=O)(=O)N2CCOCC2)cc1)NCc1ccco1	i	-0.8%	i	-13.5%	-19.8
CCCCC(C(=O)NCCC(C)C)N(CCCN1CCOCC1)C(=O)c1snc(C(N)=O)c1N (configuration not stated)	9.2µM*	17.6%	i	12.6%	10.6
COc1ccc(C2(OC)Oc3cc(OC)ccc3C(=O)C2(O)OC)cc1 (configuration not stated)	2.91µM*	-6.4%	?	?	-73.6*
Cc1ccc2nc(SCC(=O)Nc3cc([N+](=O)[O-])ccc3F)[nH]c2c1	20.6µM*	-8.0%	i	-7.8%	90.9
CCn1c(SC(C)C(=O)NCc2ccco2)nnc1-c1ccccc1 (configuration not stated)	i	·	?	·	·
SMILES	KB-V1 cytotox	HT1080-NT tox	KB-3-1 tox	HT1080 IDH1KD tx	IL1B secr inh
COc1ccc(CCNC(=O)Nc2ccc3c(c2)c(=O)n(C)n3Cc2ccc(F)cc2)cc1OC	i	25.0%	i	11.6%	0.0
COCCNC(=O)CCCn1c(SCC(=O)Nc2ccc(F)cc2)nc2c(sc3ccccc32)c1=O	i	·	i	·	·
Cc1ccc2c(c1)C(=O)N1[C@H]3c4ccccc4OC[C@@H]3[C@H](c3ccccc3)[C@]1(C)C(=O)N2	?	-1.7%	i	-1.8%	-62.5*
O=C(CCSc1ccccc1Cl)Nc1cccc([N+](=O)[O-])c1	?	-20.8%	i	?	-149.6*
O=C(CC1SC(=Nc2ccccc2)N(CCc2c[nH]c3ccccc23)C1=O)Nc1ccccc1F (configuration not stated)	?	?	?	20.6µM*	-80.2*
Cc1ccsc1CCN1C(=O)N(c2ccccc2)C(=O)C1CC(=O)Nc1ccc(F)cc1 (configuration not stated)	?	·	23.1µM*	·	·
CCCCCn1c(CN(C)Cc2ccccc2)nc2c1c(=O)n(C)c(=O)n2C	2.31µM*	-8.7%	18.4µM*	-14.0%	-22.3
S=C(NCCc1ccccc1)Nc1cccc2cnccc12	8.2µM*	-16.9%	4.11µM*	-0.6%	54.7
Cc1c(Cl)ccc2c(C(=O)NCCCn3nccc3C)cc(-c3ccccn3)nc12	?	-6.5%	i	-1.1%	-3.0
O=C(Nc1ccccc1F)N1CCc2ccccc2C1	i	2.5%	i	10.9%	-3.3
c1cn2c(NC3CCCC3)c(-c3ccc(N4CCOCC4)cc3)nc2cn1	i	6.2%	i	9.2%	13.9
CN(C)CCN(C(=O)c1cccc(Cl)c1)c1nc2c(Cl)cccc2s1	i	-7.0%	i	-15.2%	0.0
Cc1ccc(NC(=S)Nc2cccc3cnccc23)cc1	i	4.9%	i	-1.0%	9.7
COc1ccc(/C=N/n2cnc3c([nH]c4ccc(Br)cc43)c2=O)cc1CN1CCOCC1	?	3.3%	?	0.7%	-88.1*
Cc1cc(=O)[nH]c(SCC(=O)C23CC4CC(CC(C4)C2)C3)c1C#N	6.51µM*	?	?	?	?
CCCc1cc(C(=O)NC(C)C2CCCO2)cs1 (configuration not stated)	i	?	i	8.5%	2.4
c1coc(CNc2nc3ccccc3n2CCN2CCOCC2)c1	?	0.0%	i	1.5%	12.3
CN(Cc1ccccc1)S(=O)(=O)c1cccc2cccnc12	20.6µM*	21.0%	i	-8.7%	0.0
CC1(C(=O)N/N=C/c2c(F)c(F)c(F)c(F)c2F)CC1(Cl)Cl (configuration not stated)	i	?	i	?	-99.5*
COc1cc(C2Sc3ccccc3NC3=C2C(=O)OC3)cc(OC)c1OC (configuration not stated)	i	-3.0%	23.1µM*	?	36.3
CO/N=C/C(=N\Nc1ccc(OC)cc1)C(=O)c1ccc(OC)cc1	11.6µM*	9.1%	?	2.6%	-28.2
COc1cc(Cn2c3ccc(NC(=O)NCc4ccc(F)cc4)cc3c(=O)n2C)ccc1F	i	?	9.2µM*	?	60.8
COc1ccc(CCNC(=O)CCN2C(=O)COc3ccc(C)cc32)cc1OC	?	-10.7%	i	-15.5%	-3.0
